Test results from PubChem BioAssay (NCATS).
Values without a mark were called inactive. Inconclusive results are not listed. Calls of active or inactive are those of the source. The call rests on the fitted dose curve; in most records, active means well fitted curve in the direction sought with a large enough effect; inconclusive means small, poorly fitted or top-dose-only effect, or another doubt; inactive means no such curve, though single readings can be large; an effect the other way counts as inactive or inconclusive.

Target: Cytochrome P450 3A4 (Homo sapiens) (UniProt P08684)
Sequence (P08684 whole entry, looked up): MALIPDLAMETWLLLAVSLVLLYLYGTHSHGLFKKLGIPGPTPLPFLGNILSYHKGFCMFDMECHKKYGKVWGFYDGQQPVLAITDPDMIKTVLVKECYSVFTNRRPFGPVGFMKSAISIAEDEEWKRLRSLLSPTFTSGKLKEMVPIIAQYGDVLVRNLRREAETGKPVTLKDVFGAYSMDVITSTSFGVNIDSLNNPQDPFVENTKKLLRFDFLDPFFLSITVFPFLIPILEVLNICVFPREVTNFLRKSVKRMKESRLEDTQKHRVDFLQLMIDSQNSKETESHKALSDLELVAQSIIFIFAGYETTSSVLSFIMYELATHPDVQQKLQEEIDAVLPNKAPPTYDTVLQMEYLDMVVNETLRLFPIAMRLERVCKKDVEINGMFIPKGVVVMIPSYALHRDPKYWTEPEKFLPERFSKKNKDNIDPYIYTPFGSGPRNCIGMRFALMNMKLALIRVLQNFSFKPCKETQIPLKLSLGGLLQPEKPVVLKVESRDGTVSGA
Experiment: qHTS Assay for Inhibitors and Substrates of Cytochrome P450 3A4 (AID 884); further: nearly all actives have a fitted effect of over 50% in size; further: potency means the concentration at half of the fitted maximal effect; on activity change, negative = inhibition: on the % scale 0 is the no-effect control and ±100 the full control effect
Conditions: recombinant CYP3A4, Luciferin-PPXE luminescence; series mostly up to 57.1 µM; activity change, negative = inhibition: at the top concentration
Summary of the method: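 20 nM human CYP3A4 with 25 uM Luciferin-PPXE (at KM) in 200 mM KPO4, preincubated 10 min with compound; NADPH regeneration started a 60 min RT reaction. Luciferin detected by luminescence, normalized to 57 uM ketoconazole as full inhibition.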

| Compound | activity change, negative = inhibition | Potency |
| --- | --- | --- |
| Cc1cn([C@H]2C[C@H](O)[C@@H](CO)O2)c(=O)[nH]c1=O | -14.6% |  |
| O=C(O)CN(CCN(CC(=O)O)CC(=O)O)CC(=O)O | -8.32% |  |
| Cc1c(C)c2c(c(C)c1O)CC[C@@](C)(CCC[C@H](C)CCC[C@H](C)CCCC(C)C)O2 | 9.98% |  |
| CC1=C(/C=C/C(C)=C/C=C/C(C)=C/C=C/C=C(C)/C=C/C=C(C)/C=C/C2=C(C)CCCC2(C)C)C(C)(C)CCC1 | -42% |  |
| OCc1ccccc1O[C@@H]1O[C@H](CO)[C@@H](O)[C@H](O)[C@H]1O | -7.83% |  |
| CC1=C(/C=C/C(C)=C/C=C/C(C)=C/C=C/C=C(C)/C=C/C=C(C)/C=C/C2=C(C)C(=O)CCC2(C)C)C(C)(C)CCC1=O | 4.96% |  |
| Oc1cc(O)c2c(c1)OC(c1ccc(O)c(O)c1)C(O)C2 (stereo not drawn) | -42.2% |  |
| O=c1ccn([C@@H]2O[C@H](CO)[C@@H](O)[C@H]2O)c(=O)[nH]1 | -11.8% |  |
| CC(Cc1ccc(O)c(O)c1)C(C)Cc1ccc(O)c(O)c1 (stereo not drawn) |  | 12.6 µM (active) |

Target: Cytochrome P450 3A4 (Homo sapiens) (UniProt P08684)
Experiment: qHTS Assay for Activators of Cytochrome P450 3A4 (AID 885); further: nearly all actives have a fitted effect of over 65% in size
Conditions: recombinant CYP3A4, Luciferin-PPXE luminescence, 60 min; series mostly up to 57.1 µM; activity change, positive = activation: at the top concentration
Summary of the method: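 Quantitative HTS format: compounds preincubated with 20nM human CYP3A4 and Luciferin-PPXE substrate at KM, reaction started by NADPH regeneration, stopped after 60 min, luciferase luminescence read 20 min later.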

| Compound | activity change, positive = activation |
| --- | --- |
| C[C@@H]1CCC2[C@@H](C)[C@@H](O)O[C@@H]3O[C@@]4(C)CC[C@@H]1[C@@]23OO4 (stereo partly drawn) | -34.7% |
| C=CCSSSCC=C | -37.6% |
| CC(C(=O)O)c1ccc(N2Cc3ccccc3C2=O)cc1 (stereo not drawn) | -33.9% |
| CC(Cc1ccc(O)c(O)c1)C(C)Cc1ccc(O)c(O)c1 (stereo not drawn) | -70.9% |

Target: Cytochrome P450 2D6 (Homo sapiens) (UniProt P10635)
Sequence (P10635 whole entry, looked up): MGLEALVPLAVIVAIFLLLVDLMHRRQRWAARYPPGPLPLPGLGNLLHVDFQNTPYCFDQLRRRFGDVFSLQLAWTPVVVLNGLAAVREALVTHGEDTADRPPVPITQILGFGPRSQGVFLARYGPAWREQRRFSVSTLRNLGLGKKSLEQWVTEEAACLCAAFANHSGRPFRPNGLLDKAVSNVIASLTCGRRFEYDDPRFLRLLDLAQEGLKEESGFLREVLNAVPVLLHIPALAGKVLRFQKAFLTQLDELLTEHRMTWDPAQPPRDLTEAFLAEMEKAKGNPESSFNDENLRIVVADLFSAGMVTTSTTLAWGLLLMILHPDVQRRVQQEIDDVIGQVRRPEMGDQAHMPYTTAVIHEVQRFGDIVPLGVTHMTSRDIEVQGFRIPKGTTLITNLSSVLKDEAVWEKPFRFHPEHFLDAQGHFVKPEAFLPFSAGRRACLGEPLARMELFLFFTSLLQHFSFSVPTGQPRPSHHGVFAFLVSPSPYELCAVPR
Experiment: qHTS Assay for Inhibitors and Substrates of Cytochrome P450 2D6 (AID 891); further: potency means the concentration at half of the fitted maximal effect; nearly all actives have a fitted effect of over 60% in size
Conditions: recombinant CYP2D6, luciferin-ME EGE luminescence; series mostly up to 57.1 µM; activity change, negative = inhibition: at the top concentration
Summary of the method: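 Human CYP2D6 (5 nM) with 30 uM Luciferin-ME EGE (at Km) in 100 mM KPO4, compound preincubated 10 min, then NADPH regeneration system for 60 min at room temperature. Luciferin read by luminescence; normalized to 1.43 uM quinidine.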

| Compound | Potency |
| --- | --- |
| O=C1CSC2(CCN(CCCN3c4ccccc4Sc4ccc(Cl)cc43)CC2)N1 | 0.631 µM (active) |
| CN(C)CCCN1c2ccccc2C(C)(C)c2ccccc21 | 3.98 µM (active) |
| CC(C)N=c1cc2n(-c3ccc(Cl)cc3)c3ccccc3nc-2cc1Nc1ccc(Cl)cc1 | 2.51 µM (active) |

System: not listed separately
Experiment: Confirmation and Secondary Assay for Modulators of Hemoglobin Beta Chain Splicing at IVS2 654 locus (AID 910);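 further: HeLa cells stably carrying EGFP split by mutant beta-globin IVS2-654 intron; % of control where 0% means no effect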
Conditions: HeLa EGFP-654 splicing reporter, GFP fluorescence, 48 h; series mostly up to 46.1 µM; activation (splicing correction): at the top concentration
Summary of the method: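 HeLa cells stably expressing EGFP interrupted by β-globin IVS2-654 intron, seeded overnight in Opti-MEM/2% FCS, then treated 2 days at 37 °C. Restored splicing read as total peak GFP intensity per well by laser scanning cytometry (488 nm excitation, 500–520 nm emission); 500 nM antisense PNA as control.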

| Compound | activation (splicing correction) |
| --- | --- |
| CCCC(=O)Nc1ncnc2c1ncn2C1OC2COP(=O)(O)OC2C1OC(=O)CCC (stereo not drawn) | 10.1% |
| C[C@@H]1CCC2[C@@H](C)[C@@H](O)O[C@@H]3O[C@@]4(C)CC[C@@H]1[C@@]23OO4 (stereo partly drawn) | -2.62% [at 38.3 µM] |
| CN1Cc2c(N)cccc2C(c2ccccc2)C1 (stereo not drawn) | -1.36% |
| O=C(O)CN(CCN(CC(=O)O)CC(=O)O)CC(=O)O | -0.499% |
| C=CCSSSCC=C | 1.91% |
| CCC(=O)NCCC1CCc2ccc3c(c21)CCO3 (stereo not drawn) | 0.224% |
| CC1=C(/C=C/C(C)=C/C=C/C(C)=C/C=C/C=C(C)/C=C/C=C(C)/C=C/C2=C(C)CCCC2(C)C)C(C)(C)CCC1 | 0.333% [at 38.3 µM] |
| CC(C(=O)O)c1ccc(N2Cc3ccccc3C2=O)cc1 (stereo not drawn) | 3.16% |
| NC(=O)c1ncn(C2OC(CO)C(O)C2O)n1 (stereo not drawn) | -0.861% [at 38.3 µM] |
| CC1=C(/C=C/C(C)=C/C=C/C(C)=C/C=C/C=C(C)/C=C/C=C(C)/C=C/C2=C(C)C(=O)CCC2(C)C)C(C)(C)CCC1=O | 1.42% [at 38.3 µM] |
| Nc1c(Br)cc(Br)cc1CNC1CCC(O)CC1 (stereo not drawn) | -3.83% |
| Oc1cc(O)c2c(c1)OC(c1ccc(O)c(O)c1)C(O)C2 (stereo not drawn) | 4.64% |
